In the library only some 1.2% were active in any assay of this set; here they are far more common.
BJeLR lethal – MLPCN primary cell-based screen for lethality selective to Ras in HRASV12 cells; 0.17% of 300,000 active; AID 1554, 2009; inhibition, % (concentration not given with the values); BJeLR (HRASV12) viability, CellTiter-Glo ATP luminescence, 48 h; in the data active = inhibition above about 50%
SARS 3CLpro inh-1 – SARS-CoV 3CLpro protease inhibitors, primary screen, biochemical, quenched FRET | inhibition, % at 6 µM | AID 1706, 2009 | recombinant SARS-CoV 3CLpro, quenched FRET peptide cleavage | 0.14% of 290,000 active | Replicase polyprotein 1ab (Severe acute respiratory syndrome coronavirus), P0C6X7; in the data active = inhibition above about 12%
SSB-PriA inh – inhibitors of Klebsiella pneumoniae PriA binding to SSB C-terminal tail, primary screen, biochemical, AlphaScreen. PriA–SSB C-terminal tail interaction (Klebsiella pneumoniae). AlphaScreen SSBct-PriA binding, biotinylated peptide. inhibition, % at 33 µM. AID 1272365, 2023. 0.6% of 430,000 active; in the data active = inhibition mostly above about 37%, no sharp cut-off; inactive = mostly below about 20%
PrPC surface inh – inhibitors of human cell surface prion protein PrPC, primary screen, cell-based, TR-FRET; TR-FRET read-out; inhibition, % at 13.8 µM; 0.43% of 370,000 active; AID 720596, 2013; in the data active = inhibition above about 24%
PrP UTR inh – inhibition of PrP 5' UTR reporter expression | cell-based PrP 5' UTR mRNA reporter, plate reader | 0.35% of 340,000 active | inhibition, % (test concentration not listed); in the data active = inhibition above about 52%
SARS 3CLpro inh-2 – confirmation of SARS coronavirus 3C-like protease inhibitors, retest, confirmation, biochemical | shares compounds with SARS 3CLpro inh-1 | QFRET protease activity assay, 3CLpro | inhibition, % at 6 µM | 36% of 380 active | AID 1879, 2009; in the data active = inhibition above about 13%
Of the large screens only hits and unclear results are named; the others gave an inactive call (follow-up assays come after a bar, where shown).

O=C(CCl)N(CCc1ccccc1)CCc1ccccc1	SARS 3CLpro inh-1 16.4 | SARS 3CLpro inh-2 23.9
CCN(CC)C(=O)Cn1cc(C(=O)C(=O)N2CCCc3ccccc32)c2ccccc21	none (no result: BJeLR lethal)
COc1cc(CNCCc2c[nH]c3ccccc23)cc(OC)c1	SARS 3CLpro inh-1 71.0 | SARS 3CLpro inh-2 inactive
O=C(CN1CCCCC1)Nc1cccc(Cl)c1	none
Cc1cccc(C)c1OCc1cc(C(=O)N(C)Cc2nc3ccccc3[nH]2)no1	none
Nn1cnnc1SCC(=O)Nc1ccc(C2CCCCC2)cc1	none
CCCCSc1ccc2nc(-c3ccc(C#N)cc3)cn2c1	none
Cc1ccc(O)c(Nc2ncnc3ccccc23)c1	SARS 3CLpro inh-1 13.4 | SARS 3CLpro inh-2 inactive
CC(Oc1ccc(F)cc1)C(=O)Nc1cc(Cl)ccc1Cl (stereo not given)	none (no result: BJeLR lethal, SARS 3CLpro inh-1, PrPC surface inh, PrP UTR inh)
Cc1ccc(NC(=O)CCC(=O)NNC(=O)C(c2ccccc2)c2ccccc2)c(C)c1	SARS 3CLpro inh-1 14.0 | SARS 3CLpro inh-2 inactive
O=[N+]([O-])c1ccc(Sc2nc3ccccc3o2)c([N+](=O)[O-])c1	none
O=C1c2ccccc2C(=O)N1C/C=C/c1ccccc1	none
CCOC(=O)CSc1nc2ccccc2c(=O)[nH]1	none
Cc1cc(C)c(S(=O)(=O)n2nc3ccccc3n2)c(C)c1	none (no result: BJeLR lethal, SARS 3CLpro inh-1, PrPC surface inh, PrP UTR inh)
Cc1csc(NC(=O)c2cccc([N+](=O)[O-])c2C(=O)O)n1	none
COc1ccc(C2C(O)C(c3c[nH]c4ccccc34)=NN2C(=O)CCl)cc1 (stereo not given)	BJeLR lethal 100.3, SARS 3CLpro inh-1 61.4 | SARS 3CLpro inh-2 77.9
O=C(CC1C(=O)NCCN1C(=O)Nc1ccc(C(F)(F)F)cc1)Nc1ccc(F)cc1 (stereo not given)	none
N#CCC(=O)N/N=C/c1c(-c2ccccc2)n(-c2ccccc2)c2ccccc12	SARS 3CLpro inh-1 21.7 (no result: SSB-PriA inh) | SARS 3CLpro inh-2 23.2
CC(=NNC(=O)c1ccccc1Cl)c1ccccn1	none (no result: BJeLR lethal, SARS 3CLpro inh-1, PrPC surface inh, PrP UTR inh)
Cc1ccc(NC(=O)CN(C)C(=O)c2cccnc2Nc2cccc(C(F)(F)F)c2)cc1	SARS 3CLpro inh-1 12.6 | SARS 3CLpro inh-2 inactive
O=C(c1ccco1)N1CCN(C(=O)C2CCCN(S(=O)(=O)Cc3ccccc3)C2)CC1 (stereo not given)	none
CC(C)(C)OC(=O)CNC(=O)c1[nH]cnc1C(=O)NC(c1ccccc1)c1ccccc1	SARS 3CLpro inh-1 12.7 | SARS 3CLpro inh-2 inactive
O=C(CCNC(=O)Cn1cnc2ccccc2c1=O)NCC1CCCO1 (stereo not given)	SARS 3CLpro inh-1 17.0 | SARS 3CLpro inh-2 inactive
CC(=O)c1cc(-c2ccccc2)[nH]c1N1CCOCC1	SARS 3CLpro inh-1 45.6 | SARS 3CLpro inh-2 inactive
COc1ccc(NC(=O)c2cc3ccccc3[nH]2)cc1	none
COc1ccc(C2NN=C(c3c[nH]c4ccccc34)C2O)cc1 (stereo not given)	none
CCn1ccc(C(=O)Nc2nc(-c3ccncc3)cs2)n1	none (no result: BJeLR lethal, SARS 3CLpro inh-1, PrPC surface inh, PrP UTR inh)
CCOC(=O)c1ccc(NC(=O)CN2C(=O)C(CC)SC(CC)C2=O)cc1 (stereo not given)	SARS 3CLpro inh-1 12.6 | SARS 3CLpro inh-2 inactive
COc1ccc(Cn2c(-c3ccc(OC)cc3)nc3c(c(=O)c4ccccc4n3C)c2=O)cc1	none (no result: SSB-PriA inh, PrPC surface inh, PrP UTR inh)
O=C(NCc1ccco1)C(c1ccco1)N(C(=O)Cn1nnc2ccccc21)c1ccc2c(c1)CCC2 (stereo not given)	SARS 3CLpro inh-1 14.6 | SARS 3CLpro inh-2 25.6
O=C1C(=O)N(C/C=C/c2ccccc2)c2ccccc21	SARS 3CLpro inh-1 34.3 | SARS 3CLpro inh-2 36.0
CCCn1nnc(NC(=O)COc2ccc(C3CCCCC3)cc2)n1	SARS 3CLpro inh-1 14.1 | SARS 3CLpro inh-2 inactive
O=C(CSc1nncc2ccccc12)Nc1ccccc1	none
O=C(Nc1ccc(OCC(F)(F)C(F)F)c(C(F)(F)F)c1)c1ccccc1O	SARS 3CLpro inh-1 13.2 | SARS 3CLpro inh-2 15.3
CC(C)CS(=O)(=O)C1=NSC2=NC(=O)/C(=C\c3ccc(OC(=O)c4ccco4)cc3)C(=N)N21	SARS 3CLpro inh-1 13.2 | SARS 3CLpro inh-2 inactive
COc1cccc(C(=O)Nc2ccc3c(c2)C(=O)NCCO3)c1OC	none (no result: BJeLR lethal, SARS 3CLpro inh-1, PrPC surface inh, PrP UTR inh)
Cc1ccc(C(=O)O)cc1NC(=S)NC(=O)Cc1ccccc1	none
c1ccc(-c2noc(-c3ccco3)n2)nc1	none
C/C(=N\NC(=O)c1ccc(Cl)c(Cl)c1)c1cccc(NC(=O)C(C)C)c1	SARS 3CLpro inh-1 22.6 (no result: SSB-PriA inh) | SARS 3CLpro inh-2 inactive
O=C(Nc1nc(-c2ccccc2)cs1)c1cccc([N+](=O)[O-])c1C(=O)O	SARS 3CLpro inh-1 16.1 | SARS 3CLpro inh-2 28.4
O=C(Oc1cccnc1)c1ccc(Cl)cc1	SARS 3CLpro inh-1 24.1 | SARS 3CLpro inh-2 33.6
O=C(O)/C(=C\c1cccc(OCc2ccccc2)c1)c1ccc(F)cc1	SARS 3CLpro inh-1 15.6 | SARS 3CLpro inh-2 inactive
COc1ccc(NC(=O)CC2C(=O)NCCN2C(=O)Nc2ccc(C(F)(F)F)cc2)cc1 (stereo not given)	SARS 3CLpro inh-1 13.1 | SARS 3CLpro inh-2 inactive
O=C(Nc1ccccc1)NN(C(=O)CCl)c1ccccc1	SARS 3CLpro inh-1 32.2 | SARS 3CLpro inh-2 36.5
CC(=O)N1CCN(c2cnnc(N(C)C)c2)CC1	none (no result: BJeLR lethal, SARS 3CLpro inh-1, PrPC surface inh, PrP UTR inh)
COC(=O)C1=CO[C@@H](OC2OC(CO)C(O)C(O)C2O)[C@@H]2[C@@H](C)[C@@H](O)C[C@H]12 (stereo not given in full)	none (no result: SARS 3CLpro inh-1)
O=C(CN1CCOC1=O)N1CCC(n2c(=O)[nH]c3ccc(F)cc3c2=O)CC1	none (no result: BJeLR lethal, SARS 3CLpro inh-1, PrPC surface inh, PrP UTR inh)
CC(C)(C)C(=O)NC(=S)Nc1sc2c(c1C#N)CCCCC2	SARS 3CLpro inh-1 33.6 | SARS 3CLpro inh-2 inactive
CC(C)(C)OC(=O)NCc1ccc(CNC(=O)c2[nH]cnc2C(=O)N[C@@H](Cc2ccccc2)C(=O)OC(C)(C)C)cc1	SARS 3CLpro inh-1 15.0 | SARS 3CLpro inh-2 inactive
CC(C)(C)OC(=O)NCc1ccc(CNC(=O)c2[nH]cnc2C(=O)N[C@@H](Cc2ccccc2)C(=O)OCc2ccccc2)cc1	SARS 3CLpro inh-1 14.0 | SARS 3CLpro inh-2 inactive
O=C(CN1C(=O)C(=O)c2ccccc21)NCCc1ccccc1	none
Cc1ccc(-n2cc(C(=O)N3CCC(NC(=O)c4ccccc4Cl)CC3)nn2)cc1C	none (no result: BJeLR lethal, SARS 3CLpro inh-1, PrPC surface inh, PrP UTR inh)
Cc1ccc(C2=NN(C(=O)CCl)C(c3ccco3)C2)o1 (stereo not given)	BJeLR lethal 86.6, SARS 3CLpro inh-1 47.4 | SARS 3CLpro inh-2 60.8
CC12CC[C@H]3[C@@H](CCC4(O)C[C@H](O)CCC34C=NNC(=O)Cc3ccccc3)C1(O)CCC2C1=CC(=O)OC1 (stereo not given in full)	none (no result: BJeLR lethal, SARS 3CLpro inh-1, PrPC surface inh, PrP UTR inh)
Cc1ccc(C(=O)O)cc1NC(=S)NC(=O)c1ccc(COc2ccccc2)cc1	SARS 3CLpro inh-1 15.9 | SARS 3CLpro inh-2 13.2
O=C1C(=O)N(CCCc2ccccc2)c2ccccc21	SARS 3CLpro inh-1 19.2 (no result: PrPC surface inh) | SARS 3CLpro inh-2 22.4
CN1C/C(=C/c2ccsc2)C(=O)/C(=C/c2ccsc2)C1	none
